The supplement of paper PMC10849652
The full data set covers some 8,800 targets. This sample favours those with a hit. About 0.5% of all pairs of compound and target were hits.

Tests used:
Assay in all cases: log2 fold change, soluble protein after heating vs DMSO (PISA); higher = thermal stabilisation; K562 lysate, 10 uM; active = over 0.2 and 3.5 SD of the protein, either way, in both replicates (recomputed)
vemurafenib = compound: CCCS(=O)(=O)Nc1ccc(F)c(C(=O)c2c[nH]c3ncc(-c4ccc(Cl)cc4)cc23)c1F [vemurafenib]
Summary of the method: (§1)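 Dounce homogenisation of K562 pellets in PBS pH 7.4 with 1 mM MgCl2 produced a crude extract, used at 1 mg/mL protein. Exposure to 10 μM compound lasted 30 min, and aliquots were then heated for 3 min across 48°C-58°C, pooled and brought to 0.5% NP-40 at 4°C. The supernatant after 21,000xg for 90 min was quantified by TMTpro 16plex LC-MS/MS with channel sums equalised. Duplicate values are given as log-two fold change in thermal stability relative to solvent controls.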

[1] = compound: CCCS(=O)(=O)Nc1ccc(F)c(C(=O)c2c[nH]c3ncc(Cl)cc23)c1F
Summary of the method: as §1

barasertib = compound: CCN(CCCOc1ccc2c(Nc3cc(CC(=O)Nc4cccc(F)c4)[nH]n3)ncnc2c1)CCOP(=O)(O)O [barasertib]
Summary of the method: as §1

[2] = compound: CC[C@@H]1C(=O)N(C)c2cnc(Nc3ccc(C(=O)NC4CCN(C)CC4)cc3OC)nc2N1C1CCCC1
Summary of the method: as §1

volasertib = compound: CC[C@@H]1C(=O)N(C)c2cnc(Nc3ccc(C(=O)N[C@H]4CC[C@H](N5CCN(CC6CC6)CC5)CC4)cc3OC)nc2N1C(C)C [volasertib]
Summary of the method: as §1

[3] = compound: CCn1c(C(=O)N(C2CC2)C2CC2)cc2c3c(ncn3C)c(Nc3cc(C)n(C)n3)nc21
Summary of the method: as §1

[4] = compound: CCn1cc(-c2ccnc3[nH]c(-c4cccc(CN(C)C)c4)cc23)c(-c2ccc(NC(=O)N(C)C)cc2)n1
Summary of the method: as §1

[5] = compound: CN1CCC(CNc2ccc3ncc(-c4cccc(OC(F)(F)F)c4)n3n2)CC1
Summary of the method: as §1

saracatinib = compound: CN1CCN(CCOc2cc(OC3CCOCC3)c3c(Nc4c(Cl)ccc5c4OCO5)ncnc3c2)CC1 [saracatinib]
Summary of the method: as §1

sotrastaurin = compound: CN1CCN(c2nc(C3=C(c4c[nH]c5ccccc45)C(=O)NC3=O)c3ccccc3n2)CC1 [sotrastaurin]
Summary of the method: as §1

alvocidib = compound: CN1CC[C@H](c2c(O)cc(O)c3c(=O)cc(-c4ccccc4Cl)oc23)[C@H](O)C1 [alvocidib]
Summary of the method: as §1

Tubastatin A = compound: CN1CCc2c(c3ccccc3n2Cc2ccc(C(=O)NO)cc2)C1 [Tubastatin A]
Summary of the method: as §1

[6] = compound: CNC(=O)C1=CC=CC=C1NC2=NC(=NC=C2Cl)NC3=C(C=C(C=C3)N4CCOCC4)OC
Summary of the method: as §1

defactinib = compound: CNC(=O)c1ccc(Nc2ncc(C(F)(F)F)c(NCc3nccnc3N(C)S(C)(=O)=O)n2)cc1 [defactinib]
Summary of the method: as §1

[7] = compound: CNc1nc(-c2ccc3c(N)n[nH]c3c2)cc(N2C[C@@H](C(=O)NC3CCCCC3)CC[C@H]2C)n1
Summary of the method: as §1

encorafenib = compound: COC(=O)N[C@@H](C)CNc1nccc(-c2cn(C(C)C)nc2-c2cc(Cl)cc(NS(C)(=O)=O)c2F)n1 [encorafenib]
Summary of the method: as §1

[8] = compound: COC(=O)[C@H](CCSC)NC(=O)C1=C(C=C(C=C1)NC[C@H](CS)N)C2=CC=CC=C2
Summary of the method: as §1

alisertib = compound: COc1cc(Nc2ncc3c(n2)-c2ccc(Cl)cc2C(c2c(F)cccc2OC)=NC3)ccc1C(=O)O [alisertib]
Summary of the method: as §1

[9] = compound: COc1cc2nc(-c3cc(F)ccc3O)nc(N[C@@H]3CNC[C@H]3C(C)(C)O)c2cc1OC
Summary of the method: as §1

gefitinib = compound: COc1cc2ncnc(Nc3ccc(F)c(Cl)c3)c2cc1OCCCN1CCOCC1 [gefitinib]
Summary of the method: as §1

Measured: log2 fold change

DYRK1A (UniProt Q13627)
inactive: vemurafenib -0.06 | [1] -0.009 | barasertib 0.025 | [2] -0.047 | volasertib -0.016 | [3] 0.038 | [4] -0.004 | [5] 0.044 | saracatinib -0.017 | sotrastaurin -0.013 | alvocidib 0.106 | Tubastatin A -0.088 | [6] 0.113 | defactinib 0.016 | [7] -0.034 | encorafenib 0.024 | [8] 0.002 | alisertib -0.008 | [9] 0.017 | gefitinib 0.007

FYN (UniProt P06241)
Sequence of UniProt P06241 (P06241 whole entry, looked up): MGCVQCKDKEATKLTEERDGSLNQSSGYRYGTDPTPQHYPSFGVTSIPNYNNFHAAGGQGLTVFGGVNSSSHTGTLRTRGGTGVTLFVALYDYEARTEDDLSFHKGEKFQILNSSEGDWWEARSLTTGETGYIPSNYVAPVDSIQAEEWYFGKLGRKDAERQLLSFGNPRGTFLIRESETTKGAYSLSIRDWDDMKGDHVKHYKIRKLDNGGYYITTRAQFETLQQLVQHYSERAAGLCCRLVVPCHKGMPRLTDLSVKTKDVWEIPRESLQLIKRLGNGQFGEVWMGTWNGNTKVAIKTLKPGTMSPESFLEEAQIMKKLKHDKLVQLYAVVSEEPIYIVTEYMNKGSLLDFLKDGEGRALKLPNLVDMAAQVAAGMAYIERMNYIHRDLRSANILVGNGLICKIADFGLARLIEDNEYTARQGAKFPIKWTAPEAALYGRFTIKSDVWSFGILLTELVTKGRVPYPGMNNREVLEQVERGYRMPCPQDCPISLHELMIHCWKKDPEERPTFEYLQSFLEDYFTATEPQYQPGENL
inactive: vemurafenib -0.036 | [1] -0.01 | barasertib 0.065 | [2] -0.351 | volasertib 0.046 | [3] 0.033 | [4] 0.048 | [5] 0.22 | sotrastaurin 0.023 | alvocidib -0.078 | Tubastatin A 0.03 | [6] -0.009 | defactinib 0.038 | [7] -0.069 | encorafenib 0.092 | [8] -0.121 | [9] 0.005

ESRRA (UniProt P11474)
active: [4] 0.569
inactive: vemurafenib 0.058 | [1] 0.005 | barasertib 0.041 | [2] 0.03 | volasertib -0.075 | [3] -0.039 | [5] -0.283 | saracatinib -0.055 | sotrastaurin 0.053 | alvocidib 0.167 | Tubastatin A -0.169 | [6] 0.033 | defactinib -0.086 | [7] -0.04 | encorafenib 0.048 | [8] -0.072 | alisertib -0.045 | [9] -0.029 | gefitinib 0.07

FAM83A (UniProt Q86UY5)
Sequence of UniProt Q86UY5 (Q86UY5 whole entry, looked up): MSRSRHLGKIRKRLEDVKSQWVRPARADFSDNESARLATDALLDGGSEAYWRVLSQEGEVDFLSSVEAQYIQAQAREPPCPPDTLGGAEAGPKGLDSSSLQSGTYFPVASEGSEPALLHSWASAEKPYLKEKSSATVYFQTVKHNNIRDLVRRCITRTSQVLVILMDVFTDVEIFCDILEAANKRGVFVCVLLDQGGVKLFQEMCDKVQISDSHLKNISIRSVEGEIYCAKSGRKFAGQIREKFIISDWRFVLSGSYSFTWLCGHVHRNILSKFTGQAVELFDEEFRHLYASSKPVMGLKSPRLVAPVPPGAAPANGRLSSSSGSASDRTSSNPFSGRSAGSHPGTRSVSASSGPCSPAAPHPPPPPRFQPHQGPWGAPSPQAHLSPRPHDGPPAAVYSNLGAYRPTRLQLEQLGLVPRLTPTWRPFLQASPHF
inactive: vemurafenib 0.038 | [1] -0.002 | barasertib 0.035 | [2] -0.001 | volasertib 0.003 | [3] 0.05 | [4] 0.103 | [5] 0.06 | saracatinib 0.01 | sotrastaurin -0.049 | alvocidib -0.095 | Tubastatin A -0.039 | [6] 0.061 | defactinib -0.055 | [7] 0.015 | encorafenib 0.02 | [8] 0.07 | alisertib 0.02 | [9] -0.013 | gefitinib 0.017

EIF2B4 (UniProt Q9UI10)
inactive: vemurafenib -0.064 | [1] 0.026 | barasertib 0.006 | [2] 0.04 | volasertib -0.032 | [3] 0.048 | saracatinib 0.042 | sotrastaurin 0.047 | Tubastatin A 0.006 | [6] -0.004 | defactinib 0.03 | [7] -0.058 | encorafenib 0.114 | [8] -0.1 | alisertib -0.039 | [9] -0.008 | gefitinib 0.074

GALK1 isoform 2 (UniProt P51570)
Sequence of UniProt P51570 (P51570 whole entry, looked up): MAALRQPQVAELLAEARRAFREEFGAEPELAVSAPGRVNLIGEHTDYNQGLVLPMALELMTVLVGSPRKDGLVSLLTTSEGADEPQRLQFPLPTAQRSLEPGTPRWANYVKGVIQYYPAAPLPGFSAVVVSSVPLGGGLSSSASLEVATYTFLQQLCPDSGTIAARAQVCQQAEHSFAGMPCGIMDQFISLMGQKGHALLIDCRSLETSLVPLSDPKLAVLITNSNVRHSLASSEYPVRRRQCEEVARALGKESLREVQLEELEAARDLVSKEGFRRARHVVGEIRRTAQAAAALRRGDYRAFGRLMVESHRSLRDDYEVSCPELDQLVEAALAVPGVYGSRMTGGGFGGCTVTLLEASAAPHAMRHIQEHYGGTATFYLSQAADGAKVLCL
inactive: vemurafenib 0.024 | [1] 0.01 | barasertib 0.031 | [2] 0.003 | volasertib -0.054 | [3] -0.009 | [4] 0.085 | [5] -0.055 | saracatinib -0.011 | sotrastaurin 0.031 | alvocidib 0.035 | Tubastatin A -0.132 | [6] -0.005 | defactinib -0.002 | [7] 0 | encorafenib 0.02 | [8] -0.171 | alisertib 0.054 | [9] -0.016 | gefitinib 0.034

FASTKD2 (UniProt Q9NYY8)
inactive: vemurafenib -0.014 | [1] -0.002 | barasertib 0.037 | [2] 0.004 | volasertib -0.036 | [3] 0.011 | [4] -0.072 | [5] 0.03 | saracatinib 0.012 | sotrastaurin 0.014 | alvocidib 0.014 | Tubastatin A -0.065 | [6] 0.016 | defactinib 0.056 | [7] 0.036 | encorafenib -0.016 | [8] -0.004 | alisertib 0.021 | [9] -0.033 | gefitinib 0.021

FIBP (UniProt O43427)
Sequence of UniProt O43427 (O43427 whole entry, looked up): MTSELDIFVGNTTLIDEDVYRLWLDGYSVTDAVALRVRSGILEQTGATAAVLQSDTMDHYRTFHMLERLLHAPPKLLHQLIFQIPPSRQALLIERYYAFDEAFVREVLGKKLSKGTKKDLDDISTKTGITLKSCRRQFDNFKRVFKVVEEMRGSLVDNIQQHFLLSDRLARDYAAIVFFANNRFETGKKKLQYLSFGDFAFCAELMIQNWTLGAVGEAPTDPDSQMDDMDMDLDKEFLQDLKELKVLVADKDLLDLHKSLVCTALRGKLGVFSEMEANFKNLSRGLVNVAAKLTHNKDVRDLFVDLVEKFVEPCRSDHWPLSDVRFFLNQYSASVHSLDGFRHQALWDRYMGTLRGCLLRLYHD
inactive: vemurafenib -0.011 | [1] 0.041 | barasertib 0.105 | volasertib -0.013 | [3] -0.001 | [4] -0.028 | [5] -0.021 | saracatinib 0.039 | sotrastaurin 0.008 | alvocidib 0.03 | Tubastatin A 0.003 | [6] 0.05 | defactinib 0.1 | [7] -0.079 | encorafenib 0.036 | [8] 0.094 | alisertib 0.012 | [9] 0.002 | gefitinib -0.005
active: [2] -0.236

EXOC1 (UniProt Q9NV70)
inactive: vemurafenib 0 | [1] 0.027 | barasertib 0.051 | [2] -0.106 | volasertib -0.03 | [3] 0.082 | [4] 0.053 | [5] -0.119 | saracatinib 0 | sotrastaurin 0.02 | alvocidib 0.01 | Tubastatin A -0.139 | [6] 0.006 | defactinib 0.022 | [7] -0.086 | encorafenib 0.014 | [8] 0.012 | alisertib 0.007 | [9] -0.015 | gefitinib 0.015

DVL2 (UniProt O14641)
Sequence of UniProt O14641 (O14641 whole entry, looked up): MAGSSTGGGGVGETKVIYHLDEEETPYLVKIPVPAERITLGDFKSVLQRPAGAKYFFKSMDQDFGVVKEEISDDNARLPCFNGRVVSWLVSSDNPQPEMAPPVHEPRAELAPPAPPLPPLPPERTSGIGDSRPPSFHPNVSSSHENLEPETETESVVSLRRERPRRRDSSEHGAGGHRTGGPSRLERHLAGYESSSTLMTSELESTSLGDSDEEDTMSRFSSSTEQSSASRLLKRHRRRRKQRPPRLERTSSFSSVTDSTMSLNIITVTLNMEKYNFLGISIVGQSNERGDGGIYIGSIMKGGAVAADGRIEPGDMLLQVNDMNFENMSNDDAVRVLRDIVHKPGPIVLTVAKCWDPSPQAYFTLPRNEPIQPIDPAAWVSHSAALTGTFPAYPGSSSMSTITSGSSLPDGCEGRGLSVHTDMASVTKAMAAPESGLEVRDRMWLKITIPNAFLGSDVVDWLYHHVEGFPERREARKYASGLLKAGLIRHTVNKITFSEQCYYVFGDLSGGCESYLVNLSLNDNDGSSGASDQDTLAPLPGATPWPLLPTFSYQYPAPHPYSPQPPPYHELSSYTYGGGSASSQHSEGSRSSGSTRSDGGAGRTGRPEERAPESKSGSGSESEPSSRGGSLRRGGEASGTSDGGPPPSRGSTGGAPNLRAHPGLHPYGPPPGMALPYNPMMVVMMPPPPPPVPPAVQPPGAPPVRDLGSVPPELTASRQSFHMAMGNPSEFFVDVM
inactive: vemurafenib 0.067 | [1] -0.172 | barasertib 0.119 | [2] -0.033 | volasertib 0 | [3] 0.007 | [4] 0.011 | [5] -0.003 | saracatinib 0.018 | sotrastaurin -0.055 | alvocidib 0.002 | Tubastatin A -0.079 | [6] -0.039 | defactinib 0.028 | [7] -0.027 | encorafenib -0.018 | [8] -0.036 | alisertib 0.003 | [9] -0.069 | gefitinib 0.006

GBA2 (UniProt Q9HCG7)
Sequence of UniProt Q9HCG7 (Q9HCG7 whole entry, looked up): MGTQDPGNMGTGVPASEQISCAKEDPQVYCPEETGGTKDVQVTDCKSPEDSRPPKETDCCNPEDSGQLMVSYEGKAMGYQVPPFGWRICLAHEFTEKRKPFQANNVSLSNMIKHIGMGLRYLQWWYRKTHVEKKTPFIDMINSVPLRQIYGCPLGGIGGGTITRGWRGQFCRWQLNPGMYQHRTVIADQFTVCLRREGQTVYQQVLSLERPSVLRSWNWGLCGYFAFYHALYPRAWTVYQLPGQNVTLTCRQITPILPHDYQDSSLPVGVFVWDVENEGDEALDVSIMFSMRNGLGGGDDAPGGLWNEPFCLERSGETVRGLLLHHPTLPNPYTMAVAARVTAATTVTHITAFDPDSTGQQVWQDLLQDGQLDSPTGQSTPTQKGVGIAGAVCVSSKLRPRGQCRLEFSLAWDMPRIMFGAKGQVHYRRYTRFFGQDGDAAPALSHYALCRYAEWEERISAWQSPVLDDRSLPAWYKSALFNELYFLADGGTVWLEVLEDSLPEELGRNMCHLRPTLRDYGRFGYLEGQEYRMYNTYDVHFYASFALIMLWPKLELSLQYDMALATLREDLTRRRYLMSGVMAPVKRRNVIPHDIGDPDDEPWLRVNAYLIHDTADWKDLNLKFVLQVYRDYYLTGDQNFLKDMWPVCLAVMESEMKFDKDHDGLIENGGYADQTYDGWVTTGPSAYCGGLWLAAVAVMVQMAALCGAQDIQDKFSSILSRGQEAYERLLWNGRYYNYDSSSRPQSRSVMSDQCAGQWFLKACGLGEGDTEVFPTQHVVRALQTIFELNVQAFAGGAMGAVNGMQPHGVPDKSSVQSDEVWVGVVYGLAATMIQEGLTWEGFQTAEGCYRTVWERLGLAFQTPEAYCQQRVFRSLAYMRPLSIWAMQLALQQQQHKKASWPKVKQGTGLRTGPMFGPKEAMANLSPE
inactive: [1] 0.12 | barasertib -0.01 | [2] 0.099 | volasertib -0.21 | [3] 0 | [4] -0.076 | [5] 0.025 | saracatinib 0.033 | sotrastaurin 0.001 | alvocidib -0.046 | Tubastatin A -0.032 | [6] 0.073 | [7] -0.098 | encorafenib -0.052 | [8] 0.079 | alisertib -0.004 | [9] 0.013 | gefitinib 0.2

GIPC3 (UniProt Q8TF64)
Sequence of UniProt Q8TF64 (Q8TF64 whole entry, looked up): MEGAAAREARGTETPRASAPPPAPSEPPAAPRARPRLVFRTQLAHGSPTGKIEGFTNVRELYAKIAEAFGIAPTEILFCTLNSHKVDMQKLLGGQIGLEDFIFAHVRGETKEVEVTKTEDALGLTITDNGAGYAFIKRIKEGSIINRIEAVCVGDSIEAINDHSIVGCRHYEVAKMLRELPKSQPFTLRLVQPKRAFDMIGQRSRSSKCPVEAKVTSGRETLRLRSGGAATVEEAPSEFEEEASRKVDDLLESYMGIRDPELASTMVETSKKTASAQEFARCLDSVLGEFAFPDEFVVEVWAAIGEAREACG
inactive: [1] -0.119 | barasertib 0.055 | [2] -0.15 | volasertib -0.041 | [3] -0.045 | [4] -0.01 | [5] 0.144 | saracatinib 0.029 | sotrastaurin 0.006 | alvocidib -0.108 | Tubastatin A -0.071 | [6] 0.055 | [7] -0.157 | encorafenib 0.028 | [8] 0.05 | alisertib -0.194 | [9] 0.008 | gefitinib 0.073

FAM76B (UniProt Q5HYJ3)
inactive: vemurafenib 0.048 | [1] -0.005 | [2] 0.04 | volasertib 0.005 | [3] -0.008 | [4] 0.025 | [5] 0.007 | saracatinib -0.003 | sotrastaurin 0.027 | alvocidib -0.019 | Tubastatin A 0.012 | [6] 0.068 | defactinib 0.076 | [7] -0.002 | encorafenib 0.013 | [8] -0.146 | alisertib -0.02 | [9] 0.016 | gefitinib -0.018

EIF2AK3 (UniProt Q9NZJ5)
inactive: [1] -0.216 | volasertib 0.231 | [3] 0.119 | [4] -0.063 | [5] -0.199 | saracatinib 0.01 | alvocidib 0.281 | Tubastatin A -0.369 | [6] 0.28 | [7] 0.104 | alisertib -0.128 | [9] -0.197 | gefitinib 0.001

EIF3I (UniProt Q5TFK1)
inactive: [1] 0.147 | volasertib -0.112 | [4] -0.048 | [5] 0.044 | alvocidib 0.053 | alisertib 0.159 | [9] 0.613 | gefitinib 0.233

DTL (UniProt Q9NZJ0)
inactive: vemurafenib -0.007 | barasertib 0.044 | [3] 0.02 | [4] 0.065 | [5] -0.034 | saracatinib -0.1 | sotrastaurin -0.03 | alvocidib -0.008 | Tubastatin A -0.072 | [6] -0.003 | defactinib 0.071 | [7] -0.092 | alisertib -0.038 | gefitinib 0.043

EWSR1 (UniProt H7BY36)
inactive: vemurafenib -0.035 | barasertib -0.055 | [2] 0.095 | [3] -0.046 | [4] -0.056 | [5] -0.043 | saracatinib 0.024 | sotrastaurin -0.02 | alvocidib 0.206 | Tubastatin A 0.179 | defactinib 0.14 | [7] 0.037 | encorafenib 0.063 | [8] -0.061

FMNL2 isoform 3 (UniProt Q96PY5)
Sequence of UniProt Q96PY5 (Q96PY5 whole entry, looked up): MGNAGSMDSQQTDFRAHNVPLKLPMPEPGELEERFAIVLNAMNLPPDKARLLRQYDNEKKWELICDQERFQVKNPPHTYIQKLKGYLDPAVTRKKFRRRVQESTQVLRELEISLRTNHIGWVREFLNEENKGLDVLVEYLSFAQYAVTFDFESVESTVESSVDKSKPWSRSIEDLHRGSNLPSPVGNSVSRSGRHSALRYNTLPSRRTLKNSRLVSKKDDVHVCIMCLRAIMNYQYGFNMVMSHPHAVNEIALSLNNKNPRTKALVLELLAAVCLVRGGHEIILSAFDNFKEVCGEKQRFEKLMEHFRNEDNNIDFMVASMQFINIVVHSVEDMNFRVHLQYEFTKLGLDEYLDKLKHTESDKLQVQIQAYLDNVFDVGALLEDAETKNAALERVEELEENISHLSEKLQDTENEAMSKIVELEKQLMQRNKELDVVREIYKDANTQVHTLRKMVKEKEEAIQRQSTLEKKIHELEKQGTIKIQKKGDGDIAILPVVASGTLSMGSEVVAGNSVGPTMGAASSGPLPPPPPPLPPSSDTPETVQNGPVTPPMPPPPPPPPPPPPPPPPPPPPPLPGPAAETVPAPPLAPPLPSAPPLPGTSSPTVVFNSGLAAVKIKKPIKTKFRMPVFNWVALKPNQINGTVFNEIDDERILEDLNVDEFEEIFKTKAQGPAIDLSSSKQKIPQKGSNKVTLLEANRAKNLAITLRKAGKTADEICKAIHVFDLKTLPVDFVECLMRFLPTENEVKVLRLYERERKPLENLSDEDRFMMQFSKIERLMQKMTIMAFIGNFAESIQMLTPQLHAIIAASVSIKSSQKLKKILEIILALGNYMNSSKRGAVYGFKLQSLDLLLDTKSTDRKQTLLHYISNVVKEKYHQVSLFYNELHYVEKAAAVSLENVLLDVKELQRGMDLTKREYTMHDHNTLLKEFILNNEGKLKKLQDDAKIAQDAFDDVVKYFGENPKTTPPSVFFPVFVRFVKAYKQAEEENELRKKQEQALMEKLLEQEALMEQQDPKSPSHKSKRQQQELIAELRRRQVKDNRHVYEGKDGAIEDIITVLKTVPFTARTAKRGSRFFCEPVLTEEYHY
inactive: [1] 0.022 | volasertib -0.013 | [3] -0.103 | saracatinib 0.04 | sotrastaurin 0.08 | Tubastatin A 0.108 | [6] 0.011 | [7] 0.044 | alisertib 0.073 | [9] 0.119 | gefitinib 0.241

FAT1 (UniProt Q14517)
inactive: [1] 0.022 | [2] 0.32 | volasertib 0.025 | [3] -0.344 | [4] 0.001 | [5] -0.036 | sotrastaurin -0.333 | alvocidib -0.14 | Tubastatin A 0.18 | [6] 0 | encorafenib 0.029 | [8] 0.047 | [9] 0.094
